High-throughput results from PubChem BioAssay.
The list is not random: actives were taken first. Their share in the collection is about 4.7%.
ATXN viability: viability counter-screen for ATXN expression inhibitors | S2 cells (HEK-293 line with an ATXN2-luciferase reporter) viability, CellTiter-Fluor protease fluorescence, 24 h | Potency, µM (series often up to 56.7 µM), hits mostly cytotoxic | hit rate 0.49% among 400,000; note: potency is the fitted concentration of half-maximal effect; nearly all actives have a fitted effect of over 40% in size
D3 antag: antagonists of human D3 dopamine receptor. P35462. hit rate 2.5% among 360,000. D3R cells, DiscoveRx beta-arrestin luminescence, antagonist mode; active compounds read low. max response, negative = inhibition, %; in the data active = max response below about -50%; inconclusive = no clear call, values can overlap the other calls; note: % is set by controls: 0 for no effect and ±100 for the full control effect
Target sequence (P35462 whole entry, looked up): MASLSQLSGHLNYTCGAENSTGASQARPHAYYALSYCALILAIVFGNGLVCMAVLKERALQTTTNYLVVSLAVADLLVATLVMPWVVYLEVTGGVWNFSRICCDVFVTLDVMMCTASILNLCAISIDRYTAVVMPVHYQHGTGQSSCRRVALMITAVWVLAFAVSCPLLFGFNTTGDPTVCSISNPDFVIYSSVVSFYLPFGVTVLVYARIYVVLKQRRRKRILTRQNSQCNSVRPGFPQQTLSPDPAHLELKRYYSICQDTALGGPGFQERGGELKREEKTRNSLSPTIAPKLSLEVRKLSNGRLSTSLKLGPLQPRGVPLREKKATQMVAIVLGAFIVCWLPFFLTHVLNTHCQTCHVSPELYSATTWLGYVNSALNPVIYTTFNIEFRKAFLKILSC
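Cells plated overnight at 1500 cells/well, then exposed to library compounds with dopamine controls for 90 minutes at 37 degrees C. DiscoveRx reagent added for 30–60 minutes at room temperature; luminescence read, quantitative HTS format.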
TGFb SMAD3 inh: inhibitors of TGF-b signaling | Potency, µM (doses to about 46.1 µM), without a hit: top-dose activity, negative = inhibition, hits mostly inhibitors | hit rate 1.2% among 410,000 | HepG2 CAGA-GFP TGF-b/SMAD3 reporter, GFP fluorescence, 18 h; TGF-beta stimulated, 500 pg/mL final | AID 588855; note: potency is the fitted concentration of half-maximal effect; % is set by controls: 0 for no effect and ±100 for the full control effect; nearly all actives have a fitted effect of over 65% in size
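Read-out: total well GFP (ex488/em500-530) summed from mean per-cell fluorescence. Cells: HEPG2 CAGA-GFP, 1% FBS DMEM, 18 h at 37 degrees C with 500 pg/mL final TGF-beta. Unstimulated wells served as the full-inhibition control; stimulated DMSO wells = 0%.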
ATXN2 expr inh: ATXN2 expression inhibition; HEK-293 ATXN2-luciferase reporter, luminescence, 24 h; Potency, µM (highest dose often 57 µM), without a hit: at the top dose activity change, negative = inhibition, actives largely listed as inhibitors; hit rate 0.72% among 360,000; note: potency is the fitted concentration of half-maximal effect; % is set by controls: 0 for no effect and ±100 for the full control effect; nearly all actives have a fitted effect of over 55% in size
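qHTS (up to 57 uM final) was run with 24 h compound exposure of reporter cells at 37 °C. Each well was multiplexed: SteadyGlo luminescence measured ATXN2-luciferase expression after a fluorogenic Gly-Phe-AFC viability readout (25 uM final).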
D3 ag: activates the human D3 dopamine receptor; P35462; D3R DiscoveRx beta-arrestin cells, luminescence, 90 min; max activation, %; hit rate 0.58% among 410,000; in the data active = max activation above about 30%; note: 0% is about no effect
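Cells at 1500/well, incubated overnight, then treated with pinned compounds (dopamine as control) for 90 min at 37 degrees C. DiscoveRx reagent added for 30 - 60 minutes at room temperature; luminescence read.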
HepG2 tox-1: kills HepG2 cells in TGF-b inhibitor counter-screen. hit rate 0.76% among 410,000. HepG2 CAGA-GFP viability, ATP luminescence, 18 h. AID 588856. Potency, µM (doses to about 46.1 µM), for inactives: at the top dose activity change, negative = cytotoxicity, most hits filed as cytotoxic; note: potency is the fitted concentration of half-maximal effect
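HepG2 CAGA-GFP cells (1000/well, DMEM with 1% FBS) received compound, then TGF-beta at 500 pg/mL final, and were incubated 18 hours at 37 degrees C. Viability was read by CellTiter-Glo luminescence. Media-only wells were set as complete cell-killing and DMSO as no toxicity.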
TGFb CAGA inh: TGF-b pathway inhibition, cherry-pick retest. hit rate 63% among 1,600. HepG2 CAGA-GFP TGF-b reporter, GFP fluorescence, 18 h; cells stimulated with TGF-beta, 500 pg/mL. Potency, µM (series often up to 46.1 µM), inactives show top-dose activity, negative = inhibition, most hits filed as inhibitors. shares compounds with TGFb SMAD3 inh; note: potency is the fitted concentration of half-maximal effect; % is set by controls: 0 for no effect and ±100 for the full control effect; nearly all actives have a fitted effect of over 65% in size
HepG2 tox-2: toxic to HepG2 cells in TGF-b counterscreen. shares compounds with TGFb SMAD3 inh. HepG2 CAGA-GFP viability, ATP luminescence, 18 h; cells stimulated with TGF-beta, 500 pg/mL. Potency, µM (doses to about 46.1 µM), for inactives: at the top dose activity, negative = cytotoxicity, usual class: inhibitors. hit rate 27% among 1,600. AID 720535; note: potency is the fitted concentration of half-maximal effect; % is set by controls: 0 for no effect and ±100 for the full control effect; nearly all actives have a fitted effect of over 70% in size
CCL64 TGFb inh: blocks TGF-b signaling in CCL64 reporter cells; AID 720536; hit rate 41% among 1,600; Potency, µM (top dose mostly 46.1 µM), for the others: at the top dose activity, negative = inhibition, most hits filed as inhibitors; CCL64 CAGA-GFP reporter, TGF-b stimulated, GFP fluorescence, 18 h; shares compounds with TGFb SMAD3 inh; note: potency is the fitted concentration of half-maximal effect; nearly all actives have a fitted effect of over 65% in size
TGFb COP inh: TGF-b inhibition validated with COP promoter; shares compounds with TGFb SMAD3 inh; HepG2 COP-GFP TGF-b reporter, GFP fluorescence, 18 h; cells stimulated by added recombinant TGF-beta; Potency, µM (series often up to 46.1 µM), for the others: at the top dose activity, negative = inhibition, actives largely listed as inhibitors; hit rate 3% among 1,600; AID 720537; note: potency is the fitted concentration of half-maximal effect; nearly all actives have a fitted effect of over 70% in size
Numbers without * were called inactive. Unless noted, calls come from the whole dose curve; as a rule, active = well fitted curve in the direction sought with a large enough effect; inconclusive = small, poorly fitted or top-dose-only effect, or another doubt; inactive = no such curve, though single readings can be large; an effect the other way counts as inactive or inconclusive.

How did COc1ccc(-n2nnnc2C(c2ccccc2)N2CCC(n3c(=O)[nH]c4ccccc43)CC2)cc1 (stereo not given) do in these assays?
ATXN viability: inconclusive; D3 antag: 4; TGFb SMAD3 inh: 8.9µM*; ATXN2 expr inh: inconclusive; D3 ag: 3; HepG2 tox-1: -2%; TGFb CAGA inh: inconclusive; HepG2 tox-2: inconclusive; CCL64 TGFb inh: inconclusive; TGFb COP inh: 58%

Results for Oc1ccc2c3c1OC1c4[nH]c5ccccc5c4C[C@@]4(O)C(C2)N(CC2CC2)CC[C@]314 (stereo not given in full) ?
ATXN viability: inactive; D3 antag: 2; TGFb SMAD3 inh: -1%; ATXN2 expr inh: 5%; D3 ag: 1; HepG2 tox-1: -9%

Results for Nc1ccc(CCN2CCCC2)cc1 ?
ATXN viability: inconclusive; D3 antag: 14; TGFb SMAD3 inh: 16%; D3 ag: -2; HepG2 tox-1: 1%

What do the screens show for `BrCC1C[n+]2c(SCc3ccccc3)nc3sc4c(c3c2O1)CCCC4` (stereo not given)?
ATXN viability: inactive; D3 antag: 13; TGFb SMAD3 inh: 17%; ATXN2 expr inh: 33%; D3 ag: 11; HepG2 tox-1: -31%

What do the screens show for `COC(=O)C1=C(c2ccc(F)cc2OCc2ccccc2)C[C@@H]2CC[C@H]1N2C(=O)NCc1ccccc1`?
ATXN viability: inconclusive; D3 antag: -3; TGFb SMAD3 inh: inconclusive; ATXN2 expr inh: inconclusive; D3 ag: -13; HepG2 tox-1: -21%

Results for O=C(CCN1CC2CCC(CC2)C1)c1cccs1 ?
ATXN viability: inconclusive; D3 antag: 2; TGFb SMAD3 inh: 13µM*; ATXN2 expr inh: -2%; D3 ag: 3; HepG2 tox-1: -25%; TGFb CAGA inh: 2.6µM*; HepG2 tox-2: 21µM*; CCL64 TGFb inh: 2.9µM*; TGFb COP inh: inconclusive

Results for Clc1ccccc1N1CCNCC1 ?
ATXN viability: inactive; ATXN2 expr inh: 7%

How did COc1ccc(S(=O)(=O)N(C)C[C@H]2OCCCC[C@H](C)Oc3ccc(N(C)C)cc3C(=O)N([C@H](C)CO)C[C@@H]2C)cc1 do in these assays?
ATXN viability: inactive; D3 antag: 19; TGFb SMAD3 inh: 6%; ATXN2 expr inh: 8%; D3 ag: 2; HepG2 tox-1: 1%

How did COc1ccc(CN2CCN(Cc3ccccc3OC)CC2)cc1 do in these assays?
ATXN viability: inactive; D3 antag: inconclusive; TGFb SMAD3 inh: -2%; D3 ag: -20; HepG2 tox-1: 0%

Results for C#C[C@]1(O)C=C[C@H]2[C@@H]3CCC4=CC(=O)CC[C@@H]4[C@H]3CC[C@@]21CC ?
ATXN viability: inactive; ATXN2 expr inh: -13%; D3 ag: 0

How did COC(=O)C1=C(c2ccc(OC(F)(F)F)cc2)C[C@@H]2CC[C@H]1N2C(=O)N1CCC(C)CC1 do in these assays?
ATXN viability: 28µM*; D3 antag: -11; TGFb SMAD3 inh: 6.3µM*; ATXN2 expr inh: inconclusive; D3 ag: -10; HepG2 tox-1: 3%; TGFb CAGA inh: 16µM*; HepG2 tox-2: inconclusive; CCL64 TGFb inh: inconclusive; TGFb COP inh: 50%

Results for C[C@]12N[C@@H](Cc3ccccc31)c1ccccc12 ?
ATXN viability: inactive

What do the screens show for `Sc1ccccc1Cl`?
ATXN viability: inactive; ATXN2 expr inh: -4%

Results for CCCCN=C[C@]12CCC(O)CC1(O)CCC1[C@@H]2CC[C@]2(C)[C@H](C3C=CC(=O)O3)CCC12O (stereo not given in full) ?
ATXN viability: inactive; D3 antag: 3; TGFb SMAD3 inh: 3.5µM*; ATXN2 expr inh: inconclusive; D3 ag: -7; HepG2 tox-1: -68%; TGFb CAGA inh: inconclusive; HepG2 tox-2: 1.2µM*; CCL64 TGFb inh: 1.5µM*; TGFb COP inh: 41%

How did O=c1[nH]c2ccccc2n1C1CCN(C(c2cccs2)c2nnnn2-c2ccc3c(c2)OCCO3)CC1 (stereo not given) do in these assays?
ATXN viability: inconclusive; D3 antag: 55; TGFb SMAD3 inh: 11µM*; ATXN2 expr inh: inconclusive; D3 ag: 1; HepG2 tox-1: -6%; TGFb CAGA inh: -83%; HepG2 tox-2: -24%; CCL64 TGFb inh: inconclusive; TGFb COP inh: 54%

How did COc1ccccc1N1CCN(S(=O)(=O)c2ccc3c(c2)oc(=O)n3C)CC1 do in these assays?
ATXN viability: inactive; D3 antag: 1; TGFb SMAD3 inh: inconclusive; ATXN2 expr inh: -7%; D3 ag: -5; HepG2 tox-1: 3%

What do the screens show for `C[C@H]1C[C@@H](C)C(=O)[C@@H]([C@H](O)CC2CC(=O)NC(=O)C2)C1`?
ATXN viability: inactive; D3 antag: 12; TGFb SMAD3 inh: 0.71µM*; ATXN2 expr inh: 1.1µM*; D3 ag: 0; HepG2 tox-1: -21%; TGFb CAGA inh: 1µM*; HepG2 tox-2: inconclusive; CCL64 TGFb inh: 0.33µM*; TGFb COP inh: 25%

Results for Cc1ccc([C@H]2C[C@@H](O)[C@H](n3cc(COC(=O)c4ccccc4)nn3)CN2CC2CCCCC2)cc1 ?
ATXN viability: inactive; D3 antag: 7; TGFb SMAD3 inh: 0%; ATXN2 expr inh: 0%; D3 ag: 0; HepG2 tox-1: -9%
